Source: PubChem BioAssay (Johns Hopkins Ion Channel Center)
An excerpt weighted towards active compounds, which were near 1.6% of everything screened.
KCNQ2 pot: potentiators of rat KCNQ2 potassium channel | O88943 | CHO-K1 KCNQ2, FluxOR thallium flux fluorescence; active compounds read high | B-score at 10 µM | hit rate 0.54% among 310,000;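 active = fluorescence ratio B-score at least 3 SD of library B-scores, with initial fluorescence B-score within 3 of them, cut at about 5.3 in these data; same plate scores as AID 2156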;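 note: B-score of peak minus minimum over baseline fluorescence ratio after K+ and Tl+ stimulus; positive B-score means potentiation of KCNQ2 with more thallium influx and brighter signal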
KCNQ2 inh: KCNQ2 (rat) channel inhibition. O88943. CHO-K1 KCNQ2, FluxOR thallium flux, 20 min; active compounds read low. B-score at 10 µM. hit rate 1.1% among 310,000;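 active = fluorescence ratio B-score at most minus 3 library SDs, with starting brightness B-score within 2 library SDs, cut at about -5.5 in these data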
Kir21 conf inh: confirmation of mouse Kir2.1 potassium channel inhibitors; shares compounds with KCNQ2 pot; Kir2.1-expressing cells, FluxOR thallium flux fluorescence; active compounds read low; Tl flux remaining, % of negative control (active compounds read low), % at 10 µM; hit rate 41% among 2,300; AID 2032;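 active = Primary-screen hit whose thallium flux fell at least 3 control SD below untreated wells in both duplicates, with normal baseline fluorescence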;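 note: 0% = blank wells without stimulus and 100% = stimulated no-compound controls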
Target sequence (P35561 whole entry, looked up): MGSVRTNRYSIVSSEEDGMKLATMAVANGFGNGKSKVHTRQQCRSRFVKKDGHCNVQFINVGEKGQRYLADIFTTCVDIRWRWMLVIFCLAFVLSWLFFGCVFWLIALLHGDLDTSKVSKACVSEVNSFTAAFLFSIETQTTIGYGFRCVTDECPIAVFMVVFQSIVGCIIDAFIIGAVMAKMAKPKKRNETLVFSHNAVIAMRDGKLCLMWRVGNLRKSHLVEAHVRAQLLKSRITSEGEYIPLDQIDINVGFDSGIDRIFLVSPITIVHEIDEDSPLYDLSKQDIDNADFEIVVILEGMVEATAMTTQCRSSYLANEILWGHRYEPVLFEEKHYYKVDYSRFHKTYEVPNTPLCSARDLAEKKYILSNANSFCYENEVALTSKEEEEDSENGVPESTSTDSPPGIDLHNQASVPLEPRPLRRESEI
HEK293 ctr: parental HEK293 activity in Kir2.1 inhibitor counter-screen; FluxOR signal as % of negative control (100 = no effect), % at 10 µM; parental HEK293 cells, FluxOR thallium flux fluorescence; 0% = unstimulated blank wells; hit rate 19% among 2,300; shares compounds with KCNQ2 pot;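 active = dye signal at least 3 control SD above or below untreated wells in both duplicates, raw fluorescence within 3, either direction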;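 note: percent is based on the flux ratio of peak minus minimum fluorescence over baseline F0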
CHO-K1 ctr: counter-screen for KCNQ2 potentiators: effect in parental CHO-K1 cells | AID 2282 | shares compounds with KCNQ2 pot | hit rate 43% among 1,200 | FluxOR thallium flux fluorescence; zero = vehicle mean+3SD, 100% = vehicle-minus-blank window | activity increase over 3SD of controls, % at 10 µM;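 active = signal rise of at least 3 SD above the untreated control mean, in both duplicate wells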;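 note: counter screen of KCNQ2 potentiator hits so any rise reflects channel-independent effects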
KCNQ1 pot spec: selectivity of KCNQ2 potentiators: effect on human KCNQ1; AID 2283; shares compounds with KCNQ2 pot; CHO KCNQ1 stable, FluxOR thallium flux fluorescence; beyond 3SD, as % of vehicle-control signal; hit rate 28% among 1,200; activation over 3SD threshold, % at 10 µM;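 active = fluorescence ratio rise of at least 3 SD of vehicle wells above their mean, in both replicate wells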;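 note: 0% = vehicle mean plus 3 SD and 100% = vehicle minus unstimulated blank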
KCNQ2 pot conf: rat KCNQ2 channel potentiator confirmation; potentiation, less the hit threshold, % at 10 µM; hit rate 68% among 1,200; CHO-KCNQ2 cells, FluxOR thallium flux fluorescence; shares compounds with KCNQ2 pot; AID 2287;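 active = fluorescence ratio rising 3 SD or more over the vehicle control mean in both replicates, plus primary screen hit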;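 note: peak minus minimum thallium fluorescence divided by baseline after K/Tl stimulus; 0% = vehicle mean plus 3 SD and 100% = vehicle minus unstimulated blank difference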
Kir2-1 sel: tests whether KCNQ2 potentiators also affect mouse Kir2.1; shares compounds with KCNQ2 pot; AID 2345; hit rate 2% among 1,200; activity over 3SD threshold, % at 10 µM; HEK293 Kir2.1, FluxOR thallium flux fluorescence;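 active = fluorescence ratio rise of at least 3 SD above the vehicle-control mean, seen in both replicates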;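 note: 0% = vehicle mean plus 3 SD and 100% = vehicle minus no-stimulus blank window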
KCNQ2 W236L pot: potentiates the retigabine-insensitive rat KCNQ2 W236L mutant channel; hit rate 10% among 940; AID 2558; shares compounds with KCNQ2 pot; CHO KCNQ2-W236L, automated patch clamp current; current increase over 3SD of negative controls (%), active compounds read high, % at 25 µM;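 active = current increase at least 3 SD of the untreated controls above them in both duplicate recordings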
Active calls of the source: *; i = inactive; . = no result given.

SMILES	KCNQ2 pot	KCNQ2 inh	Kir21 conf inh	HEK293 ctr	others
CC(O)CNCCCOc1ccc(Cl)cc1C(C)(C)C (configuration not stated)	.	i	32%*	i
COc1ccc(-c2csc(NC(=O)c3ccc(C(C)(C)C)cc3)c2C(=O)O)cc1	6.5*	i	i	i	CHO-K1 ctr=-20;KCNQ1 pot spec=-22;KCNQ2 pot conf=-9;Kir2-1 sel=-25
O=c1[nH]c(C2CCCN(S(=O)(=O)c3cccc(F)c3)C2)nc2c1nnn2Cc1ccccc1 (configuration not stated)	.	i	.	.
CCN1CCN(c2cc(C(C)C)nc3c(-c4ccccc4)c(C)nn23)CC1	.	i	60%*	i
Cc1c(Cl)cn2c(=O)cc(CN(C)Cc3nc4ccccc4c(=O)[nH]3)nc2c1Cl	.	i	.	.
CCOC(=O)C1CCN(S(=O)(=O)c2ccc3c(c2)CCN3C(C)=O)CC1	2.6	i	.	.
CCOc1ccccc1C(=O)OCC(=O)Nc1nnc(-c2ccccc2)o1	5.5*	i	i	145%*	CHO-K1 ctr=23*;KCNQ1 pot spec=-6;KCNQ2 pot conf=14*;Kir2-1 sel=-17;KCNQ2 W236L pot=i
CC1=NN(c2ccccc2)C(=O)/C1=C/C=C/C=C/N(C)C	.	i	.	.
CCCOc1cccc(-c2cc(C(=O)N/N=C/c3ccccn3)c3ccccc3n2)c1	5.5*	i	i	i	CHO-K1 ctr=-13;KCNQ1 pot spec=-36;KCNQ2 pot conf=-26;Kir2-1 sel=-41
CCNC(=O)/C(=C\c1ccc2c(c1)OCO2)NC(=O)c1ccc(Br)cc1	.	i	.	.
O=S(=O)(NCCc1ccccn1)c1ccc(OC(F)(F)F)cc1	.	i	.	.
Cc1cccc(C(=O)OC(C)C(=O)Nc2ccc(S(=O)(=O)N3CCCC3)cc2)c1O (configuration not stated)	.	i	.	.
CCOC(=O)c1c(C)[nH]c(C(=O)NNC(=O)c2ccccc2)c1C	0.03	i	.	.
O=C(O)c1ccc(S(=O)(=O)N2CCCc3ccccc32)cc1	.	i	.	.
O=S(=O)(Nc1cccc(CCc2ccccn2)c1)c1ccc(Cl)cc1	.	i	i	i
O=C(COc1ccc(C(=O)O)cc1)Nc1cccc(C(F)(F)F)c1	0.74	i	.	.
Cc1ccc2cc(CN(CCCN(C)C)C(=S)NCc3ccccc3)c(=O)[nH]c2c1C	1.3	i	.	.
Cn1c(COc2ccccc2O)[n+](C)c2ccccc21	.	i	.	.
CN(C(=O)c1cccc(COc2ccc(Cl)cc2Cl)c1)c1ccccc1	.	i	i	i
CC(c1ccco1)N(C(=O)CSc1ccc(Br)cc1)c1ccccn1 (configuration not stated)	.	i	69%*	i
COc1ccc(CNc2nc(NCc3ccc(OC)cc3)n(C(C)=O)n2)cc1	.	i	.	.
FC(F)(F)c1cccc(Cn2c3[n+](c4ccc(C(F)(F)F)cc42)CCCCC3)c1	.	i	.	.
CCOC(=O)c1c(N)sc(C(N)=O)c1C	.	i	.	.
COc1ccc(CC(=O)Nc2cccc(-c3nnc(-c4ccc(C)cc4)o3)c2)cc1OC	.	i	.	.
CC(C)(C)NC(=O)C(=O)NN=C1CCCCCCCCCCC1	1	i	.	.
SMILES	KCNQ2 pot	KCNQ2 inh	Kir21 conf inh	HEK293 ctr	others
COc1ccc(CC(=O)NCc2nnc(SCCOc3ccccc3)n2C)cc1	.	i	.	.
O=C(OCc1cccc([N+](=O)[O-])c1)c1ccncc1	6.6*	i	i	142%*	CHO-K1 ctr=-5;KCNQ1 pot spec=-19;KCNQ2 pot conf=1.0*;Kir2-1 sel=-33;KCNQ2 W236L pot=i
OC(CNCCc1ccccc1)COc1ccc(OCC(O)CNCCc2ccccc2)cc1 (configuration not stated)	.	i	.	.
Cc1ccc(S(=O)(=O)N2CCN(c3ccnc4cc(Cl)ccc34)CC2)cc1	0.23	i	.	.
O=C(NCc1cccs1)c1cc(-c2ccccc2)nc2ccccc12	0.3	i	.	.
CC(C)CCn1c2ccccc2c2cc(CC(N)=O)ccc21	0.94	i	i	i
CCOC(=O)Cn1c(S(=O)(=O)Cc2ccccc2)nc2ccccc21	0.3	i	.	.
Cc1cc(NCc2ccccc2)nc2ccccc12	2	i	.	.
COc1ccc(CNC(=O)CN2C(=O)CC(c3ccccc3)=Nc3ccccc32)cc1	.	i	.	.
Cc1ccccc1NC(=S)NC(=O)c1cc(-c2ccccc2)nc2ccccc12	6.2*	i	i	i	CHO-K1 ctr=-11;KCNQ1 pot spec=8.8*;KCNQ2 pot conf=-22;Kir2-1 sel=-18
CCOc1ccc(NC(=O)CSc2nc3ccccc3c(=O)n2CCCC(=O)N2CCCC2)cc1	.	i	.	.
O=C(O)c1ccccc1Nc1cc(Cl)c2nonc2c1[N+](=O)[O-]	0.04	i	.	.
Cc1ccccc1OC(C)C(=O)NCCC1=CCCCC1 (configuration not stated)	-5.9	-5.9*	38%*	i
COc1ccc(Nc2cc(C)nc(NCc3ccccc3)n2)cc1	.	i	64%*	i
CN(C)S(=O)(=O)c1cc([N+](=O)[O-])ccc1N1CCCCCC1	.	i	.	.
O=C(Nc1scc(-c2ccc(Br)cc2)c1C(=O)O)c1ccccc1F	5.3*	i	i	186%*	CHO-K1 ctr=-10;KCNQ1 pot spec=-13;KCNQ2 pot conf=34*;Kir2-1 sel=-28;KCNQ2 W236L pot=i
COc1ccc(/C=C2/SC(=S)N(NS(=O)(=O)c3ccc(C)cc3)C2=O)cc1	5.1	i	.	.
O=[N+]([O-])c1c(Nc2ccccc2O)cc(Cl)c2nonc12	-16	-16*	71%*	46%*
Cn1nccc1C(=O)N1CCc2ccccc21	.	i	.	.
Nc1ccc(C(=O)N/N=C/c2cccc(Oc3ccccc3)c2)cc1	1.8	i	56%*	i
Cc1nn(C)c(C(=O)NC(=S)Nc2ccc([N+](=O)[O-])cc2)c1Cl	8.4*	i	i	132%*	CHO-K1 ctr=-19;KCNQ1 pot spec=-9;KCNQ2 pot conf=0.7*;Kir2-1 sel=-28;KCNQ2 W236L pot=i
COCCCNCCCOc1ccc(Cl)cc1Br	.	i	.	.
Cc1ccoc1C(=O)NCc1occc1C(=O)O	0.75	i	.	.
O=C(CN1CCCc2ccccc21)NCc1ccc2c(c1)OCO2	.	i	.	.
